From PubChem BioAssay (Tox21)
“And” between values parts separate entries of the source, which are not always exact repeats. Equal values may be shown once. Inconclusive results are not listed. Entries that show only a call come without a potency. Values without a mark were called inactive. The source made the active and inactive calls. The call rests on the fitted dose curve; in most records, active means well fitted cell-killing curve with a large enough effect in the repeat runs; inconclusive means weak or mixed curves, or effect the other way; inactive means flat fitted curve, though single readings scatter.

assay: qHTS RealTime-Glo MT Cell Viability Assay in HepG2 cells - 0 hour (AID 1224889); settings: RealTime-Glo luminescence; series mostly up to 76.8 µM; activity change, negative = cytotoxicity: at the top concentration; further: nearly all actives have a fitted effect of over 50% in size
Description: U.S. Tox21 Program National Center for Advancing Translational Sciences [NCATS] NIH Chemical Genomics Center [NCGC] U.S. Environmental Protection Agency [EPA] National Institutes of Environmental Health Sciences [NIEHS] National Toxicology Program [NTP] U.S. Food and Drug Administration [FDA] Tox21 Assay Overview: Measure of cell viability is critical in the cell-base assay. Analysis of cell viability is necessary for the characterization of cell responses to cytotoxic drugs and environmental stress. A RealTime-Glo MT Cell Viability Assay to monitor cell viability in real time of continues cell culture during 40 hours of compound treatment was used to screen Tox21 10K library compounds in HepG2 cells. The RealTime-Glo MT Cell Viability Assay is a nonlytic, homogeneous, bioluminescent method to measure cell viability in real time using a simple, plate-based method. The assay involves adding NanoLuc luciferase and a cell-permeant prosubstrate to cells in culture. Viable cells reduce the proprietary prosubstrate to generate a substrate for NanoLuc luciferase. This substrate diffuses from cells into the surrounding culture medium, where it is rapidly used by the NanoLuc Enzyme to produce a luminescent signal. The signal correlates with the number of viable cells, making the assay well suited for cytotoxicity studies.
Tox21 Assay Protocol Summary: The mixture of HepG2 cell suspension and reagents were dispensed at 600cells/6 ul/well in 1536-well tissue culture treated black solid bottom plates using a Multidrop dispenser. After the assay plates were incubated at a 37 C/5% CO2 incubator for 5 hours, 23 nL of compounds dissolved in DMSO, positive and negative controls was transferred to the assay plate by a pintool work station. The plates were incubated at 37 C for 40 hours. The luminescence intensity were measured at 0h, 8h, 16h, 24h, 32h and 40h time points using ViewLux plate reader during compound treatment.
Potency means the concentration at half of the fitted maximal effect.

SMILES	Potency	activity change, negative = cytotoxicity
Cc1ccc(S(=O)(=O)O)cc1	inactive	
CC/C(=C(\c1ccccc1)c1ccc(OCCN(C)C)cc1)c1ccccc1	inactive	
Cc1cc(C)nc(NS(=O)(=O)c2ccc(N)cc2)n1	inactive	
O=c1[nH]cnc2c1ncn2[C@H]1CC[C@@H](CO)O1	inactive	
Cc1cc(=O)oc2cc(O)ccc12	inactive	
O=C1c2c(O)cccc2Cc2cccc(O)c21	inactive	
CCCc1cc(=O)[nH]c(=S)[nH]1	inactive	
CC(=O)Nc1c(I)c(NC(C)=O)c(I)c(C(=O)O)c1I	inactive	
CCOC(N)=O	inactive	
Oc1ccccc1	inactive	
O=c1[nH]cc(F)c(=O)[nH]1	inactive	
CC(C)c1c(C(=O)Nc2ccccc2)c(-c2ccccc2)c(-c2ccc(F)cc2)n1CC[C@@H](O)C[C@@H](O)CC(=O)O	inactive	
O=C1NS(=O)(=O)c2ccccc21	inactive	
CCCCC(CC)C(=O)O (stereo not given)	inactive	
CC(=O)C(=O)O	inactive	
CNNCc1ccc(C(=O)NC(C)C)cc1	inactive	
CCN(CC)C(=O)c1cccc(C)c1	inactive	
F[B-](F)(F)F	inactive	
O=C(Nc1ncc([N+](=O)[O-])s1)c1cccs1		-2.63% [at 35.3 µM]
CN(C)C(=O)Nc1ccc(Cl)c(Cl)c1	inactive	

SMILES	Potency	activity change, negative = cytotoxicity
O=C1NC(=O)C(c2ccccc2)(c2ccccc2)N1	inactive	
NC(=O)c1cccnc1	inactive	
NC1CCCCC1	inactive	
Cc1cccc(C)c1	inactive	
CCCCCCCCCCCC[N+](C)(C)Cc1ccccc1	inactive	
CC(C)NCC(O)c1ccc(O)c(O)c1 (stereo not given)	inactive	
CCN(Cc1c(F)cccc1Cl)c1c([N+](=O)[O-])cc(C(F)(F)F)cc1[N+](=O)[O-]		-9.67%
Cc1c(C(=O)O)c(O)cc2c1C(=O)c1c(O)c([C@@H]3O[C@H](CO)[C@@H](O)[C@H](O)[C@H]3O)c(O)c(O)c1C2=O	inactive	
COc1cccc(O)c1O		2.26%
Nc1ccc2c(c1)CN1C(=O)c3ccccc3C1=N2		4.86% [at 15.8 µM]
O=C1OC2(c3ccccc31)c1cc(Br)c(O)c(Br)c1Oc1c2cc(Br)c(O)c1Br	9.92 µM (active) and 20 µM (active)	
CC(C)C(=O)Nc1ccc([N+](=O)[O-])c(C(F)(F)F)c1	inactive	
C[C@](N)(Cc1ccc(O)c(O)c1)C(=O)O	inactive	
CCCCC1(COC(=O)CCC(=O)O)C(=O)N(c2ccccc2)N(c2ccccc2)C1=O	inactive	
O=C(O)c1ccccc1	inactive	
CCCCCCc1ccc(O)cc1O	inactive	
O=C(O)CC(O)C(=O)O (stereo not given)	inactive	
CCCCOC(=O)c1ccc(O)cc1	inactive	
CN(N=O)C(=O)N[C@@H]1[C@@H](O)[C@H](O)[C@@H](CO)O[C@@H]1O	inactive	
NS(=O)(=O)O	inactive	
